Source: PubChem BioAssay (National Center for Advancing Translational Sciences (NCATS))
Shown are actives, neighbours in structure and some others; about 7.9% of the full set was active somewhere.
Lassa entry inh: qHTS for Inhibitors of binding or entry into cells for Lassa Virus. Lassa virus pseudotype entry inhibition, cell reporter. 1.2% of 300,000 active. AID 540256, 2011. Potency, µM (top dose mostly 37.9 µM), usual class: inhibitors; calls by dose curve; tested in HEK293 cells; note: nearly all actives have a fitted effect of over 50% in size
HCMV antiviral: qHTS Assay for inhibitors of the human cytomegalovirus (HCMV) | HFF cells, HCMV-luciferase reporter, 72 h; hits give low values | activity change, negative = inhibition, % at 57.5 µM | 4.5% of 410,000 active; in the data active = activity change below about -60%; inconclusive = no clear call, values can overlap the other calls; inactive = above about -39%
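Cell-based, HFFs, 1000 cells/well, 16 h 37C; cpds in DMSO + HCMV-luc, MOI 1 PFU/cell; 72 h 37C; OneGlo luminescence after 5 min RT; norm. to buffer vs Salinomycin 10uM.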
HCV inhibitor: qHTS Assay for Inhibitors of Hepatitis C Virus (HCV). Huh7.5.1 HCVcc-Cre infection, luciferase reporter, 44 h. Potency, µM (highest dose often 41.8 µM), most hits filed as inhibitors. 3.4% of 340,000 active. AID 651820, 2012; active = well fitted inhibition curve with a large enough effect; inconclusive = small, poorly fitted or top-dose-only effect, or another doubt; inactive = no such curve, though single readings can be large or run the other way
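Antiviral activity was scored by luciferase reporter output from cells infected with HCVcc-Cre (~0.5 moi) in presence of compound, 44 h infection period, cells seeded 1,000/well 4 h prior.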
FMDV inh: High Throughput Screening for Foot and Mouth Disease Virus Antivirals; FMDV antiviral cell-based qHTS; Potency, µM (titrated, usually from 57.9 µM), usual class: inhibitors; 1.2% of 410,000 active; AID 1159524, 2015; calls by dose curve; tested in HEK293T cells; note: read-out not given here; nearly all actives have a fitted effect of over 45% in size
MARV entry inh: qHTS for inhibitors of binding or entry into cells for Marburg Virus; 1.8% of 300,000 active; Potency, µM (series often up to 37.8 µM), usual class: inhibitors; Marburg virus pseudotyped entry inhibition, cell reporter; calls by dose curve; tested in HEK293 cells
Numbers stand for hits; - = inactive; ? = inconclusive; . = not tested or not shown; + = active, no number; [ ] = another dose, or the depositor's remark.

SMILES | Lassa entry inh | HCMV antiviral | HCV inhibitor | FMDV inh | MARV entry inh
COc1cc(CNCc2ccc(OC)c(OC)c2OC)cc(OC)c1 | - | - | 10µM | - | ?
CCOC(=O)c1ccc(N2C(=O)c3n[nH]c(-c4ccco4)c3C2c2cccc([N+](=O)[O-])c2)cc1 (configuration not stated) | ? | - | 11µM | 35µM | 5µM
CSc1ccc(CN2CCC2(C)C(=O)NC2CCN(Cc3ccccc3)CC2)cc1 (configuration not stated) | . | - | . | - | .
Cn1c(=O)c2ncn(CC(=O)Nc3ccc(N4CCOCC4)cc3)c2n(C)c1=O | - | - | - | - | -
COc1ccc(S(=O)(=O)N(C(=O)c2ccncc2)c2ccc3oc(C)c(C(C)=O)c3c2)cc1 | ? | ? | . | - | ?
CCOC(=O)c1[nH]c2ccc(OC)cc2c1NC(=O)OC | - | - | - | - | -
CC=COC(=O)N[C@@H](c1ccccc1)[C@]1(C(=O)OCC)CCCC1=O | . | . | . | . | -
NC(=S)N=Nc1c(O)n(Cc2ccc(F)cc2)c2ccccc12 | . | - | ? | ? | .
COC(=O)c1ccc(C(=O)N2CCCC(CNC(=O)c3ccccc3Cl)C2)cc1 (configuration not stated) | - | - | - | - | ?
COc1cccc(C(=O)NC(C)c2cccc3ccccc23)c1OC (configuration not stated) | ? | ? | - | - | 5.6µM
CCCC(c1nnnn1CS(=O)(=O)c1ccc(C)cc1)N1CCN(C2CCCC2)CC1 (configuration not stated) | - | - | ? | - | ?
COc1ccc(C(CCN2CCCCC2)c2c(OC)cc(OC)c3c(-c4ccccc4)cc(=O)oc23)cc1 (configuration not stated) | . | - | 2.82µM | - | .
Cc1nc2ccc(-c3nc4ccccc4o3)cc2[nH]1 | ? | - | ? | - | -
Cc1ccc2c(c1)N(C=Nc1c(C)cccc1Cl)C(c1ccccc1)c1cccn1-2 (configuration not stated) | . | - | . | . | .
CCOC(=O)CN1C(=O)N2C[C@H]3CON(C)[C@H]3C[C@H]2c2ccccc21 | . | - | . | - | .
CCC1C(=O)NCCN1Cc1ccc2c(c1)CN(Cc1ccc(F)c(OC)c1)CCO2 (configuration not stated) | . | . | . | - | .
NC(N)=NC(=O)c1nc(Cl)c(N2CCCCCC2)nc1N | ? | - | ? | - | 7.1µM
COc1ccc(COC(=O)NN=C2C[C@@H](O)[C@@H](O)[C@@H]3[C@H]4C(=O)N(Cc5ccccc5)C(=O)[C@@H]4CC[C@@H]23)cc1 | 4.45µM | . | . | . | -
Fc1ccc(-c2noc3ncnc(NCC4CCN(Cc5ccc(Cl)cc5)CC4)c23)cc1 | ? | -65 | . | - | .
O=c1c(-c2cc(F)cc(F)c2)nc2cnc(N3CCNCC3)nc2n1-c1ccccc1 | . | . | . | - | .
CCOC(=O)Nc1c(C(=O)OC)[nH]c2cc(OC)ccc12 | ? | - | 25.1µM | - | ?
O=c1c(-c2ccc(Cl)cc2)nc2cnc(N3CCNCC3)nc2n1Cc1cccs1 | . | . | . | - | .
COc1ccc(-n2nc(C(=O)NCC(=O)Nc3cc(C)ccc3OC)c3ccccc3c2=O)c(OC)c1 | 6.3µM | - | - | - | -
CC1CCN(c2nc(-c3cccnc3)nc3scc(-c4ccccc4)c23)CC1 | . | - | 22µM | - | .
COc1ccc(-c2sc3ccc(OC)cc3c2C#Cc2cncn2C)cc1 | . | - | 2.8µM | - | .
SMILES | Lassa entry inh | HCMV antiviral | HCV inhibitor | FMDV inh | MARV entry inh
c1ccc(Cc2nnc(Sc3ccccc3)c3ccccc23)cc1 | - | -88 | ? | ? | -
Cn1c(=O)c2nncnc2n(C)c1=O | - | - | -[0.335 µM] | - | -
Cn1ccsc1=NC(=O)c1ccc(S(C)(=O)=O)c([N+](=O)[O-])c1 | ? | - | 10µM | ? | ?
COc1ccc2nc(NC(=O)C3CCN(S(=O)(=O)c4cccs4)CC3)sc2c1 | 15µM | -97 | 10µM | 14µM | ?
O=C(Nc1ccc(F)c(Cl)c1)N1CCC(CN2CCc3ccccc3C2)CC1 | - | - | . | - | .
COc1cc(=O)n2c(c1C(=O)NCc1ccco1)CCN(Cc1cccc(C)n1)CC2 | . | . | . | - | .
COc1ccc(Nc2c3c(nc4ccccc24)CCC3)cc1 | ? | -94 | ? | ? | 8.9µM
O=C(C1CCC1)N1CC(=O)N2[C@H](CO)[C@@H](c3ccc(Br)cc3)[C@@H]2C1 | . | - | . | . | .
CN1CCN(c2ncc3ncc(=O)n(C4CC4)c3n2)CC1 | . | . | . | - | .
O=C(Nc1ccccc1F)c1nc(S(=O)(=O)Cc2ccccc2F)ncc1Cl | ? | -109 | . | ? | ?
COc1ccc(-c2[nH]ncc2[C@@H]2C[C@H]3CN(Cc4ccccc4C)C(=O)[C@]34CCCN24)cc1 | . | -71 | ? | - | .
CCn1nc([N+](=O)[O-])c(C(C#N)c2nc3ccccc3n2C)c(Cl)c1=O (configuration not stated) | - | - | - | - | -
CS(=O)(=O)c1ccc(C(=O)OCC(=O)NC23CC4CC(CC(C4)C2)C3)cc1[N+](=O)[O-] | - | - | ? | 35µM | ?
Cc1ccc(C(=O)C[n+]2cc(Br)cc(Br)c2)cc1[N+](=O)[O-] | - | - | ? | - | -
O=C(Nc1ccccc1C(=O)Nc1ccc(Br)cn1)c1ccccc1Cl | . | - | 12.6µM | - | .
O=C(Nc1cccc(NC(=O)c2ccco2)c1)c1cccc(Br)c1 | ? | -90 | - | - | -
COc1cc(-c2n[nH]c3ccnc(-c4cccc5ncccc45)c23)cc(OC)c1OC | . | - | . | . | .
C=CCn1cc(C(=O)NCCOC)c(=O)c2cc(S(=O)(=O)N(CC)CC)ccc21 | 11.6µM | - | - | - | -
c1ccc(-c2csc3ncnc(N4CCOCC4)c23)cc1 | - | - | - | - | -
COC(=O)CN(C#N)c1nc(NCc2ccccc2)nc(OC)n1 | . | - | - | - | .
O=C(Nc1ccc(Cc2nc3ccccc3s2)cc1)c1ccncc1 | - | -86 | 10µM | - | ?
CCn1c(SCc2nnc(-c3ccccc3)o2)nc2c1c(=O)n(C)c(=O)n2C | . | . | - | . | .
CC(C)CO/N=C1\C[C@@H](O)[C@@H](O)[C@@H]2[C@@H]3C(=O)N(Cc4ccc5c(c4)OCO5)C(=O)[C@@H]3CC[C@H]12 | . | . | . | . | -
CC(=O)Nc1sc2c(c1C(c1ccccc1Cl)N1CCN(CCO)CC1)CCCC2 (configuration not stated) | . | - | 11.2µM | - | .
O=C(Nc1ccccc1)c1cccc(C(F)(F)F)c1 | - | - | - | - | ?
SMILES | Lassa entry inh | HCMV antiviral | HCV inhibitor | FMDV inh | MARV entry inh
O=c1n(Cc2ccc(F)cc2Cl)c2ccccc2c2nc(-c3ccccc3)nn12 | - | - | . | - | .
Cc1nnc(NC(=O)c2nc(S(=O)(=O)Cc3ccccc3)ncc2Cl)s1 | ? | -110 | 10µM | 5.6µM | ?
COC(=O)c1cccc(NC(=O)c2cc3sccc3n2C)c1 | - | - | 14µM | - | -
Cc1ccc(NC(=O)c2nc(S(=O)(=O)Cc3ccccc3)ncc2Cl)cc1 | - | -98 | ? | 28µM | ?
Cc1ccc(-c2noc(-c3ccc(NCc4cccnc4)c([N+](=O)[O-])c3)n2)cc1 | - | - | . | - | -
CC(C)N1C(=O)S/C(=C/c2ccc(Sc3nc4ccccc4[nH]3)o2)C1=O | ? | -84.9 | 10µM | 11.2µM | ?
CCc1nn2c(=O)cc(COC(=O)c3ccccc3)nc2s1 | ? | - | . | - | .
